# “And” between values parts separate entries of the source, which are not always exact repeats. Equal values may be shown once. Results filed as inconclusive are left out. Values without a mark were called inactive. The source made the active and inactive calls. Calls come from the whole dose curve; as a rule, active = well fitted inhibition curve with a large enough effect; inconclusive = small, poorly fitted or top-dose-only effect; inactive = flat fitted curve, though single readings scatter.
# How the values were obtained:
# W2 = assay: qHTS profiling for inhibitors of Plasmodium falciparum proliferation (AID 504749); note: potency is the fitted concentration of half-maximal effect; conditions: P. falciparum in erythrocytes, SYBR Green DNA, 72 h; series mostly up to 28.7 µM
# In short: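 SYBR Green fluorescence (ex 485 nm, em 535 nm) reports parasite DNA after 72 h compound exposure of infected red cells at 0.3% parasitemia, 2.5% hematocrit; signal normalized to 0.29 uM artemisinin and vehicle wells.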
# KB-3-1 = assay: Cytotoxic Profiling of Annotated Libraries Using Quantitative High-Throughput Screening (AID 1296008); conditions: Five cell lines viability, CellTiter-Glo ATP luminescence, 48-72 h; max response: stronger effect = lower value; note: potency is the fitted concentration of half-maximal effect; for max response: % is set by controls: 0 for no effect and ±100 for the full control effect
# In short: (§1)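 Cells exposed to compounds for 48 or 72 hr at 37 degrees Celsius. Viability read as ATP-coupled luminescence with CellTiter-Glo after 10 min at room temperature.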
# HaCat [1] = assay: as above; conditions: Five cell lines viability, CellTiter-Glo ATP luminescence, 48-72 h; max response: stronger effect = lower value
# In short: as §1
# MCC-13 = assay: qHTS assay to identify novel small-molecules to repurpose for Merkel cell carcinoma treatment (AID 1296009); conditions: MCC and control cell lines, CellTiter-Glo viability, 72 h; series mostly up to 46 µM
# In short: (§2)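 CellTiter-Glo luminescence after 72 hr compound exposure at 37 degree celsius gave cell viability. Libraries NPC and MIPE were run as 8- and 11-point dose responses; RLUs normalized to DMSO (negative) and no-cell (cytotoxicity) controls.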
# MCC-26 = assay: as above; conditions: MCC and control cell lines, CellTiter-Glo viability, 72 h; series mostly up to 46 µM
# In short: as §2
# NIH3T3 = assay: Cytotoxic Profiling of Annotated Libraries Using Quantitative High-Throughput Screening (AID 1296008); conditions: Five cell lines viability, CellTiter-Glo ATP luminescence, 48-72 h; max response: stronger effect = lower value; note: potency is the fitted concentration of half-maximal effect; for max response: % is set by controls: 0 for no effect and ±100 for the full control effect
# In short: as §1
# HACAT [2] = assay: qHTS assay to identify novel small-molecules to repurpose for Merkel cell carcinoma treatment (AID 1296009); conditions: MCC and control cell lines, CellTiter-Glo viability, 72 h; at 44.8 µM (top of the series) unless noted
# In short: as §2
# Note: nearly all actives have a fitted effect of over 60% in size.
smiles,measurement,setting,value
N=c1ccn2c(n1)O[C@H]1[C@H](O)[C@@H](CO)O[C@H]12,Potency,W2,inactive
same,max response,KB-3-1,33.6%
CC(=O)[C@]1(O)Cc2c(O)c3c(c(O)c2[C@@H](O[C@H]2C[C@H](N)[C@H](O)[C@H](C)O2)C1)C(=O)c1c(O)cccc1C3=O,Potency,W2,4.26 µM (active)
same,Potency,KB-3-1,4.61 µM (active) and 5.17 µM (active)
O=C(O)COc1ccc(C(=O)c2cccs2)c(Cl)c1Cl,Potency,W2,inactive
same,max response,KB-3-1,-1.65% and 4.87%
O=c1cc(-c2ccccc2)oc2ccccc12,Potency,HaCat [1],34 µM (active)
same,Potency,KB-3-1,199 nM (active)
same,Potency,MCC-13,inactive
same,Potency,MCC-26,inactive
O=C(O)c1cc(O)c(O)c(O)c1,Potency,W2,5.36 µM (active)
NC(=O)C(c1ccccc1)(c1ccccc1)[C@@H]1CCN(CCc2ccc3c(c2)CCO3)C1,Potency,W2,1.69 µM (active)
Cc1[nH]cnc1CN1CCc2c(c3ccccc3n2C)C1=O,Potency,W2,inactive
same,Potency,MCC-13,inactive
CCN(CC)CCCCNc1ncc2cc(-c3c(Cl)cccc3Cl)c(NC(=O)NC(C)(C)C)nc2n1,Potency,HaCat [1],20.6 µM (active)
same,Potency,NIH3T3,1.16 µM (active)
C#C[C@]1(O)CC[C@H]2[C@@H]3CCc4cc(O)ccc4[C@H]3CC[C@@]21C,Potency,W2,inactive
same,Potency,HaCat [1],4.73 µM (active)
same,max response,NIH3T3,-26.3%
same,Potency,MCC-26,inactive
CC[C@H]1OC(=O)[C@H](C)[C@@H](O[C@H]2C[C@@](C)(OC)[C@@H](O)[C@H](C)O2)[C@H](C)[C@@H](O[C@@H]2O[C@H](C)C[C@H](N(C)C)[C@H]2O)[C@](C)(O)C[C@@H](C)C(=O)[C@H](C)[C@@H](O)[C@]1(C)O,max response,KB-3-1,12% and -5.16%
O=C(O)/C=C\C(=O)O,Potency,MCC-13,inactive
CC[C@H]1OC(=O)[C@H](C)C(=O)[C@H](C)[C@@H](O[C@@H]2O[C@H](C)C[C@H](N(C)C)[C@H]2O)[C@](C)(OC)C[C@@H](C)C(=O)[C@H](C)[C@H]2N(CCCCn3cnc(-c4cccnc4)c3)C(=O)O[C@]12C,max response,KB-3-1,6.09% and 49.1%
CCCCCCOc1ccccc1C(N)=O,Potency,W2,inactive
same,max response,HaCat [1],-20.5%
same,max response,NIH3T3,-8.29%
same,Potency,MCC-13,inactive
O=C(O)[C@H](O)[C@@H](O)[C@H](O)[C@H](O)CO,Potency,W2,inactive
same,max response,KB-3-1,1.75% and -7.15%
Nc1nc2ccc([N+](=O)[O-])cc2s1,Potency,HaCat [1],27.3 µM (active)
same,max response,KB-3-1,-15.7%
same,Potency,MCC-13,inactive
same,Potency,MCC-26,inactive
CCCCC[C@H](O)/C=C/[C@@H]1[C@@H](C/C=C\CCCC(=O)O)[C@@H](O)C[C@H]1O,Potency,W2,inactive
same,max response,KB-3-1,4.45% and 3.57%
Oc1c(Br)cc(Br)c2cccnc12,Potency,W2,inactive
same,Potency,MCC-13,inactive
same,Potency,MCC-26,inactive
CCCCCC[C@@H](O)C/C=C\CCCCCCCC(=O)O,Potency,W2,inactive
same,max response,KB-3-1,-2.77% and 6.21% and -9.38%
CN1[C@@H](CC(=O)c2ccccc2)CCC[C@H]1C[C@H](O)c1ccccc1,Potency,W2,5.36 µM (active)
same,max response,KB-3-1,-11.5%
C[S+](CC[C@H](N)C(=O)O)C[C@H]1O[C@@H](n2cnc3c(N)ncnc32)[C@H](O)[C@@H]1O (some centres undefined),Potency,W2,inactive
same,max response,KB-3-1,16.4% and -2.48%
CC1(C)C[C@@H]1C(=O)N/C(=C\CCCCSC[C@H](N)C(=O)O)C(=O)O,Potency,W2,inactive
same,max response,KB-3-1,4.27% and -2.38%
C=C(Nc1ccc(OCC)cc1)Nc1ccc(OCC)cc1,max response,KB-3-1,-11.3% and -9.03%
O=C(O)/C=C/C(O)c1ccc(Cl)cc1 (centres undefined),Potency,W2,inactive
same,max response,KB-3-1,-6.79%
Cc1ccccc1CNc1ncnc2c1ncn2C1OC(CO)C(O)C1O (centres undefined),Potency,W2,inactive
CC(C)Cc1ccc([C@H](C)C(=O)O)cc1,max response,KB-3-1,-10.1%
O=C1CN(/N=C/c2ccc(-c3ccc([N+](=O)[O-])cc3)o2)C(=O)N1,Potency,W2,inactive
CC1(C)S[C@@H]2[C@H](NC(=O)[C@H](N)c3ccccc3)C(=O)N2[C@H]1C(=O)O,outcome,HACAT [2],inactive
same,Potency,MCC-13,inactive
same,Potency,MCC-26,inactive
COC(=O)C1=C(C)NC(C)=C(C(=O)OCC(C)C)C1c1ccccc1[N+](=O)[O-] (centres undefined),Potency,W2,6.01 µM (active)
same,max response,HaCat [1],0.281%
same,max response,NIH3T3,-5.79%
COc1cc(/C=C/C(=O)CC(=O)/C=C/c2ccc(O)c(OC)c2)ccc1O,Potency,W2,6.75 µM (active)

# From PubChem BioAssay (NCATS)
